Data as given in paper PMC12751014, “Non-Catalytic Inhibitors of the p38/MK2 Interface: Repurposing Approved Drugs to Target Neuroinflammation in Alzheimer’s Disease” (Journal of Medicinal Chemistry, 2025).
Hit rate of the full screen: of about 1,900 compounds, about 50 (3%) showed an effect of 50% or more. The full list was thinned out, with strong results kept by preference. *1 amine or outer side, *2 acyl side, *3 side chain or, on linkers, in order; H or OH if unused. Where a SMILES comes first, the peptide text is derived from it. Bridges are numbered along the chain shown (N, C = ends). [ ]: non-standard residue; d: D form. The star is where a group is joined. ξ: configuration not given here. pTerphenylCO(4''-OnC5H11) = CCCCCOc1ccc(-c2ccc(-c3ccc(C(=O)*)cc3)cc2)cc1; ξOrn(4,5-diOH) = O=C(C(CC(O)C(O)N[*:3])N[*:1])[*:2]; ξhTyr(βξ-OH,γξ-OH) = NC(C(=O)O)C(O)C(O)c1ccc(O)cc1; ξPro(3ξ-OH,4ξ-Me) = CC1CNC(C(=O)O)C1O; Hyp = O=C(O)[CH]1C[CH](O)CN1

The molecules below were run against p38/MK2 protein–protein interaction (VF-p38α / GST-MK2) (Homo sapiens, UniProt Q16539) (assay: primary screen, percent of control activity; higher = less effect of the substance).
Chain of p38/MK2 protein–protein interaction (VF-p38α / GST-MK2) (Q16539 2-360 limits assumed): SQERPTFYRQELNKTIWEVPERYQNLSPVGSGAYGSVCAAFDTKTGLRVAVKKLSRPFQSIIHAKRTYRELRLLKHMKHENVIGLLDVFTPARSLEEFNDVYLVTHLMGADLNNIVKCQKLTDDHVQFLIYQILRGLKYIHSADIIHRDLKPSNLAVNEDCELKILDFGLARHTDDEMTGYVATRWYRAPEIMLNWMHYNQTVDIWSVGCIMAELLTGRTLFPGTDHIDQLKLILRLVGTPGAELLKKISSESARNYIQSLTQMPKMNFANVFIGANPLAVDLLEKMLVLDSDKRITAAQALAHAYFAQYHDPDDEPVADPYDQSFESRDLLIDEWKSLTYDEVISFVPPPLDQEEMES
Design: species or system HEK293T cell lysate transfected with VF-p38α and GST-MK2; unclear (methods say 'quintuplet replicates')
Method: The TR-FRET assay was conducted in a 1536-well plate (Corning, catalog no. 3724) with HEK293T cell lysate transfected with VF-p38α and GST-MK2. Cell-lysate concentration was optimized with a titration experiment. Anti-Flag-Tb and anti-GST-d2 antibodies (Revvity, catalog no. 61FGBTLB) were used to couple p38α and MK2, respectively. A multiple-drop Combi dispenser (Thermo Scientific) combined reaction mixtures in quintuplet replicates. The TR-FRET signals were measured using a BMG Labtech PHERAstar FSX plate reader and normalized to the percent of DMSO control.

| Structure (SMILES) | Pct of control [%] |
| --- | --- |
| CN1CCN(C2CCN(C(=O)Nc3cc(Oc4ccc(NC(=O)C5(C(=O)Nc6ccc(F)cc6)CC5)c(F)c4)ccn3)CC2)CC1 | 46.1 |
| O=c1c(-c2ccc(O)cc2)coc2cc(O)cc(O)c12 | 102 |
| Cc1cc(OCc2nnc(SC3CCCC3)n2-c2cccnc2)ccc1-c1ccc(S(C)(=O)=O)cc1 | 94.4 |
| NC(=O)c1cccc(-c2cccc(OC(=O)NC3CCCCC3)c2)c1 | 91.2 |
| CCn1nc(C(=O)O)c(=O)c2cc3c(cc21)OCO3 | 86.4 |
| CN(C)CCCN1c2ccccc2Sc2ccc(Cl)cc21.Cl | 90.9 |
| CC(C)CCN1c2nc(Nc3cc(F)c(O)c(F)c3)ncc2N(C)C(=O)C1C (centres unmarked) | 86.7 |
| CCOC(=O)n1ccn(C)c1=S | 98.2 |
| O=C1O[C@H]([C@@H](O)CO)C(O)=C1O | 100 |
| CC1(COc2ccc3c(c2)ncn3-c2ccc3cccc(N4CCC(N)CC4)c3n2)COC1 | 47.3 |
| Cc1cc(C(C#N)c2ccc(Cl)cc2)c(Cl)cc1NC(=O)c1cc(I)cc(I)c1O (centres unmarked) | 45.2 |
| CC(=O)OC1(C(C)=O)CCC2C3CC(C)C4=CC(=O)CCC4(C)C3CCC21C (centres unmarked) | 87 |
| Cc1cc(=O)[nH]c(=S)[nH]1 | 101 |
| O=c1c(O)c(-c2ccc(O)c(O)c2)oc2cc(O)cc(O)c12 | 68 |
| CS(=O)(=O)c1ccc(-c2cnc(N)c(C(=O)Nc3ccccc3)n2)cc1 | 101 |
| Cl.c1ccc2c(CC3=NCCN3)cccc2c1 | 94.8 |
| C=CC(=O)Nc1cccc(Sc2nc(Nc3ccc(N4CCN(C)CC4)cc3)ncc2Cl)c1 | 91.7 |
| CS(=O)(=O)c1cccc(CNc2nc(Nc3ccc4c(c3)CCC(=O)N4)ncc2C(F)(F)F)c1 | 34 |
| Cc1cc(Nc2ncnc3ccc(-c4ccc(CNCCS(C)(=O)=O)o4)cc23)ccc1Oc1ccn2ncnc2c1 | 24.2 |
| Cc1cc(NC(=O)Nc2ccc(N(C)C)cc2)c2cc(F)cc(F)c2n1 | 89.3 |
| COc1cc(OC)c(OC)cc1C=O | 91.5 |
| CC1CCc2c(N3CCC(O)CC3)c(F)cc3c(=O)c(C(=O)O)cn1c23 (centres unmarked) | 90.3 |
| CCOc1nc2cccc(C(=O)OC(C)OC(=O)OC3CCCCC3)c2n1Cc1ccc(-c2ccccc2-c2nn[nH]n2)cc1 (centres unmarked) | 32.4 |
| O=C(/C=C/C=C/c1ccc2c(c1)OCO2)N1CCCCC1 | 82.5 |

| Structure (SMILES) | Pct of control [%] |
| --- | --- |
| O=NN(CCCl)C(=O)NC1CCCCC1 | 82.9 |
| CCc1ccc(CCOc2ccc(CC3SC(=O)NC3=O)cc2)nc1 (centres unmarked) | 97.3 |
| CC(C)Oc1ccc(-c2cnc3c(-c4ccnc5ccccc45)cnn3c2)cc1 | 89.1 |
| O=C(c1cncc(Br)c1)N1CCC(N2CCCC2)CC1 | 85.2 |
| CCCCCC=CCC=CCCCCCCCC(=O)OC(COC(=O)CCCCCCCCCCCCCCC)COP(=O)([O-])OCC[N+](C)(C)C (centres unmarked) | 95.3 |
| COc1ccc(CCC(=O)c2c(O)cc(OC3OC(CO)C(O)C(O)C3OC3OC(C)C(O)C(O)C3O)cc2O)cc1O (centres unmarked) | 94.3 |
| COc1ccccc1N1CCN(CCN(C(=O)C2CCCCC2)c2ccccn2)CC1.O=C(O)C=CC(=O)O | 97.5 |
| COc1cc2c(cc1-c1c(C)noc1C)ncc1[nH]c(=O)n(C(C)c3ccccn3)c12 (centres unmarked) | 53.6 |
| O=C1c2c(O)ccc(O)c2C(=O)c2c(NCCNCCO)ccc(NCCNCCO)c21 | 45.7 |
| O=C(Nc1ccncc1)c1cc([N+](=O)[O-])ccc1Cl | 103 |
| NNC(=O)c1ccncc1 | 86.5 |
| CN1CCCC1c1cccnc1.O=C(O)C(O)C(O)C(=O)O.O=C(O)C(O)C(O)C(=O)O (centres unmarked) | 91.9 |
| CS(=O)(=O)N1CCc2c(-c3cnc(N)nc3)nc(N3CCOCC3)nc21 | 81.8 |
| CN1C(=O)CCS(=O)(=O)C1c1ccc(Cl)cc1 (centres unmarked) | 95.4 |
| CCCCCOc1ccc(-c2ccc(-c3ccc(C(=O)NC4CC(O)C(O)NC(=O)C5C(O)C(C)CN5C(=O)C(C(C)O)NC(=O)C(C(O)C(O)c5ccc(O)cc5)NC(=O)C5CC(O)CN5C(=O)C(C(C)O)NC4=O)cc3)cc2)cc1 (stereo not drawn) ({pTerphenylCO(4''-OnC5H11)}-[ξOrn(4,5-diOH)]T[Hyp][ξhTyr(βξ-OH,γξ-OH)]T[ξPro(3ξ-OH,4ξ-Me)]; lactam 1-C; configuration not given here) | 11.4 |
| Cc1ccc(Cl)cc1N(CC(=O)Nc1c(F)cccc1F)S(C)(=O)=O | 91.8 |
| CN(C)c1ccc(-c2nc3ncc(Cl)c(N4CCN(CC(=O)Nc5nccs5)CC4)c3[nH]2)cc1 | 97.9 |
| CCCC(NC(=O)C(C#N)=Cc1cccc(Br)n1)c1ccccc1 (centres unmarked) | 20.3 |
| CCOC(=O)c1ccc(N)cc1 | 97.4 |
| Cl.OC(CCN1CCCCC1)(c1ccccc1)C1CC2C=CC1C2 (centres unmarked) | 117 |
| O=c1c2ccccc2nc2n1CCc1c-2[nH]c2ccccc12 | 100 |
| O=c1cc[nH]c(=S)[nH]1 | 98.2 |
| CN1CCN(c2nc(C3=C(c4c[nH]c5ccccc45)C(=O)NC3=O)c3ccccc3n2)CC1 | 109 |
